# esBAF inh: Bmi1 luciferase reporter increase in mESCs, primary screen, esBAF inhibitor project, mouse ES cells, Bmi1 luciferase knock-in, single point; 24 h; 100% = twice the neutral-well signal; reporter increase, % at 12.5 µM; hit rate 2% among 350,000; AID 602393, 2012; in the data active = activation above about 40%;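 note: 0% = median of the plate's neutral control wells and 100% = double that signal; a rise in the Bmi1 reporter signal indicates esBAF inhibition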
# FXN GAA850 act: FXN promoter activators, primary screen, cell-based, luciferase luminescence, HEK293 lucGAA850. HEK293 lucGAA850 FXN promoter luciferase reporter, 24 h; percent of 10 µM SAHA response. activation, % at 6 µM. hit rate 0.56% among 360,000;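 active = activation above the average of all compounds screened plus 3 SD, cutoff fixed separately per campaign, cut at about 7.5% in these data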;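 note: 0% = DMSO wells and 100% = 10 µM SAHA wells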
# Wnt act: Wnt/beta-catenin pathway activators, primary screen, cell-based, plate reader, single point. Wnt/beta-catenin reporter cell assay, activator. activation, % at 9.35 µM. hit rate 1.2% among 300,000. AID 743398, 2014; in the data active = activation above about 30%, passing the limit was not always enough;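 note: 0% = neutral control wells and 100% = positive control wells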
# MITF TRPM1 HTS: activators of MITF-driven TRPM1 promoter reporter, primary screen, cell-based, SK-MEL-5, luciferase, single point; hit rate 0.75% among 300,000; activation, % at 12.5 µM; SK-MEL-5 TRPM1-promoter luciferase, 24 h; % of positive control, neutral wells = 0; AID 588334, 2011;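 active = mean activation of at least 80% with every replicate also reaching 80%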;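 note: 0% = neutral control wells and 100% = parthenolide positive control wells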
# An asterisk follows results filed as active; ? = inconclusive; . = not tested or not shown. The list is not random: actives were taken first. Their share in the collection is about 2.8%.
SMILES,esBAF inh,FXN GAA850 act,Wnt act,MITF TRPM1 HTS
CCCn1nnc(NC(=O)c2ccc3ccccc3c2)n1,.,3.5,9.4,121.6*
Cc1ccc(SCC(=O)Nc2ccc(-c3nc4ccccc4[nH]3)cc2)cc1,61.1*,1.1,-2.4,-6.2
O=C(O)CC1=C(O)C(=O)N(c2ccccc2)C1c1ccc(Br)cc1 (centres undefined),5.6,0.8,.,0.9
CCOc1ccc(N=CC2=C(O)CC(C)(C)CC2=O)cc1,47.6*,-2.3,-2.4,29.1
CCC(C)(C)C1CCc2[nH]nc(C(=O)NC3CCCCC3)c2C1 (centres undefined),57.6*,4.2,5.2,33.8
C[C@@H]1CCCCO[C@@H](CN(C)Cc2ccc(Cl)c(Cl)c2)[C@@H](C)CN([C@H](C)CO)C(=O)c2cc(NC(=O)C3CCCCC3)ccc2O1,-1.8,.,.,.
N/C(=N\OC(=O)c1ccc2ccccc2c1)c1ccccc1Cl,65.4*,1.8,46.6*,?
COC(=O)c1cc(-c2ccc3c(c2)OCO3)nc2ccccc12,-1.3,-0.4,.,6.5
CCC(=O)N(C)C[C@H]1Oc2ncc(-c3ccc(C(=O)N(C)C)cc3)cc2C(=O)N([C@H](C)CO)C[C@H]1C,1.9,.,.,.
C[n+]1c(-c2ccccc2)sc([S-])c1-c1ccccc1,.,0.0,44.5*,.
COC(=O)C[C@H]1C[C@@H]2c3cc(NC(=O)Nc4ccc(C(F)(F)F)cc4)ccc3O[C@@H]2[C@H](CO)O1,-7.4,.,.,.
CCOc1ccc(N/C=C/C(=O)c2ccc(OC)c(OC)c2)cc1,70.0*,4.7,5.3,.
CO[C@@H]1CN(C)C(=O)c2ccc(NC(=O)C3CCC3)cc2OC[C@H](C)N(Cc2nccs2)C[C@H]1C,4.6,.,.,.
COc1ccc(CCc2nc(-c3ccc(-n4cccc4)cc3)no2)cc1,-4.1,-0.5,2.5,4.8
CCOc1ccc2nc(NC(=O)CSCC(=O)Nc3cc(C)on3)sc2c1,4.6,0.4,?,103.8*
COc1ccc(C(=O)NCCNc2ccccc2[N+](=O)[O-])cc1,74.3*,4.5,-3.2,66.0
O=C(Nc1ccc(NC(=O)c2cccc([N+](=O)[O-])c2)cc1)c1cccc([N+](=O)[O-])c1,6.5,2.2,5.6,.
CCc1ccc(NC(=O)c2n[nH]c(=O)c3ccccc23)cc1,59.7*,5.7,28.7,107.1*
COc1ccc(C2C(CC(=O)O)=C(Nc3ccccc3)C(=O)N2c2ccccc2)cc1 (centres undefined),54.2*,2.1,43.4*,49.1
Cc1sc2nc3ccc(N4CCCCC4)nn3c(=O)c2c1C,-4.9,4.4,-1.6,121.0*
O=c1cc(-c2ccccc2)[nH]c2nc3ccccc3n12,-6.9,-0.9,46.9*,16.1
Cc1ccc(-c2onc3ccc(C(=O)O)cc23)cc1,50.1*,3.0,4.0,.
Cc1ccc(Nc2cc(C)nc(-c3ccccc3)n2)cc1,?,7.5,?,121.8*
O=C(C=Cc1ccccc1)Nc1ccccc1,3.6,3.8,14.0,34.4
Cc1ccc(S(=O)(=O)Nc2cccc3c2O[C@@H](CN(C)C(=O)NC(C)C)[C@H](C)CN([C@H](C)CO)C3=O)cc1,-1.1,.,.,.
SMILES,esBAF inh,FXN GAA850 act,Wnt act,MITF TRPM1 HTS
O=C(COc1ccccc1[N+](=O)[O-])Nc1ccc2c(c1)CCC2,79.0*,1.7,28.8,110.7*
COc1ccc(NC(=O)Nc2ccc3c(c2)[C@H]2C[C@H](CC(=O)O)O[C@H](CO)[C@H]2O3)cc1,-0.1,.,.,.
COc1ccccc1CNCc1ccc2c(c1)OCO2,-17.4,0.6,-2.8,.
CC(=O)c1csc(Nc2ccccc2Cl)n1,.,1.6,1.3,.
Oc1ccc(-c2cnc3ccccc3n2)cc1,.,2.8,52.6*,?
Cc1ccccc1C(=O)c1cccn1CC(=O)NCc1ccc(Cl)cc1,15.8,0.4,-1.3,-1.5
COc1ccc(C2=NN(C(C#N)c3ccc(OC)c(OC)c3)C(c3ccccc3)C2)cc1 (centres undefined),50.6*,3.3,61.0*,62.1
CCOC(=O)c1cc(-c2ccccc2)sc1N,.,5.3,.,61.2
COc1ccc(/C=C(/NC(=O)c2ccc(Br)cc2)C(=O)Nc2cccc(C(=O)O)c2)cc1,.,2.1,8.4,.
CN(C(=O)CSc1ncnc2ccccc12)C1CCCCC1,85.5*,2.9,23.6,103.6*
CCCNC(=O)N(C)C[C@H]1Oc2ncc(C#CC3CC3)cc2C(=O)N([C@@H](C)CO)C[C@H]1C,-13.1,.,.,.
C[C@@H]1CN([C@H](C)CO)C(=O)Cc2cc(NC(=O)CCCCCC(=O)Nc3ccccc3N)ccc2O[C@H]1CN(C)C(=O)Nc1ccccc1,-0.9,.,.,.
COC(=O)c1ccc(N2CCN(CC(=O)c3ccc(C)cc3)CC2)c([N+](=O)[O-])c1,7.4,2.0,2.3,-15.2
C/C(=N\NC(=O)c1c[nH]c2ccccc12)c1ccco1,51.2*,4.9,-0.6,18.8
COc1ccc(NC(=O)c2ccc3nccnc3c2)cc1,30.8,3.8,10.7,70.6

# Source: PubChem
